# Measured values as given in PubChem BioAssay (NCI).
# This is part of a sample that, as a whole, favours compounds with a hit. Of some 79,000 tested, about 15% had one in any assay. Values without a mark were called inactive. Activity calls are given as the source filed them. Rule as the data show it: active = growth inhibition above about 70%; inactive = the rest.
# How the values were obtained:
# [1] = NCI Yeast Anticancer Drug Screen. Data for the rad52 strain (AID 147);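 also: 0% = growth of vehicle-treated control cultures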; conditions: S. cerevisiae rad52 mutant growth inhibition, hits give high values
# Procedure, shortened: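 Inhibition of yeast growth, referenced to vehicle controls, was the measured output for a strain with defective DNA damage repair.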
# [2] = NCI Yeast Anticancer Drug Screen. Data for the wt1 strain (AID 149);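 also: 0% = growth of vehicle-treated wt1 cultures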; conditions: S. cerevisiae wt1 strain (SPY 50644) growth inhibition, hits give high values
# Procedure, shortened: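 Compounds are added to wt1 yeast cultures. Growth is then measured. Inhibition is expressed relative to vehicle-treated controls.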
# [3] = NCI Yeast Anticancer Drug Screen. Data for the rad50EPP+ strain (AID 151);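 also: 0% = growth of vehicle-treated control cultures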; conditions: S. cerevisiae rad50 mutant strain, hits give high values
# Procedure, shortened: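 Genetically defined yeast (rad50EPP+, DNA damage repair alteration) is grown with compound, and inhibition of growth is expressed relative to vehicle-treated controls.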
# [4] = NCI Yeast Anticancer Drug Screen. Data for the mgt1 strain (AID 153); conditions: S. cerevisiae mgt1 mutant growth inhibition, hits give high values
# Procedure, shortened: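 In the mgt1 strain, test compounds were added and growth inhibition was determined relative to vehicle-treated controls.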
# [5] = NCI Yeast Anticancer Drug Screen. Data for the rad50 strain (AID 155);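 also: 0% = growth of vehicle-only cultures of the same strain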; conditions: S. cerevisiae rad50 strain growth inhibition, hits give high values
# Procedure, shortened: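 Inhibition values express reduced yeast growth in compound-treated cultures relative to vehicle-treated controls.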
# [6] = NCI Yeast Anticancer Drug Screen. Data for the mec2-1 strain (AID 157); conditions: S. cerevisiae mec2-1 strain, hits give high values
# Procedure, shortened: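 Each compound was tested on mec2-1 yeast, a strain altered in DNA damage repair or cell cycle control. Growth inhibition is reported relative to vehicle.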
# [7] = NCI Yeast Anticancer Drug Screen. Data for the rad14 strain (AID 159);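 also: 0% = growth of vehicle-treated control cultures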; conditions: S. cerevisiae rad14 strain growth inhibition, hits give high values
# Procedure, shortened: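 A mutant yeast strain defective in DNA damage repair is treated with compound; inhibition of its growth is scored against untreated, vehicle-exposed cultures.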
# [8] = NCI Yeast Anticancer Drug Screen. Data for the sgs1 mgt1 strain (AID 161);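 also: 0% = growth of cultures given vehicle only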; conditions: S. cerevisiae sgs1 mgt1 strain, hits give high values
# Procedure, shortened: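 Read-out: growth inhibition vs vehicle controls. Cells: mutant yeast strain deficient in DNA damage repair.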
# [9] = NCI Yeast Anticancer Drug Screen. Data for the CLN2oe strain (AID 163);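 also: 0% = growth of vehicle-only control cultures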; conditions: S. cerevisiae CLN2oe strain, hits give high values
# Procedure, shortened: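 First, the altered yeast strain was treated with each compound; second, its growth was measured; finally, inhibition was derived by comparison with vehicle controls.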
# [10] = NCI Yeast Anticancer Drug Screen. Data for the cln2 rad14 strain (AID 165);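 also: 0% = growth equal to vehicle treated cultures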; conditions: S. cerevisiae cln2 rad14 strain, hits give high values
# Procedure, shortened: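 Test compounds were added to cln2 rad14 yeast cultures; inhibition of growth was then determined by comparison with vehicle treatment.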
# [11] = NCI Yeast Anticancer Drug Screen. Data for the bub3 strain (AID 167); conditions: S. cerevisiae bub3 mutant strain, hits give high values
# Procedure, shortened: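 Steps: expose the mutant yeast strain to compound; grow alongside vehicle-treated cultures; measure growth; express inhibition against the vehicle cultures.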
# [12] = NCI Yeast Anticancer Drug Screen. Data for the wt2 strain (AID 169);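 also: 0% = growth of vehicle-treated yeast cultures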; conditions: S. cerevisiae wt2 strain growth inhibition, hits give high values
# Procedure, shortened: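 The panel's yeast strains carry defined changes in DNA repair or cell cycle genes. Each strain is grown with compound, and growth loss is scored relative to vehicle.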
# [13] = NCI Yeast Anticancer Drug Screen. Data for the mlh1 strain (AID 171);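 also: 0% = growth of vehicle-treated control cultures of the same strain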; conditions: S. cerevisiae mlh1 strain growth inhibition, hits give high values
# Procedure, shortened: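 Inhibition values reflect reduced yeast growth in the presence of compound, referenced to vehicle controls, using a strain chosen for its alteration in DNA repair or cell cycle control.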
# [14] = NCI Yeast Anticancer Drug Screen. Data for the sgs1 strain (AID 173);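 also: 0% = growth of vehicle-only control cultures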; conditions: S. cerevisiae sgs1 mutant, hits give high values
# Procedure, shortened: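 Vehicle-treated cultures served as reference for growth inhibition of a yeast strain altered in DNA damage repair or cell cycle control after compound exposure.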
# [15] = NCI Yeast Anticancer Drug Screen. Data for the mlh1 rad18 strain (AID 175); conditions: S. cerevisiae mlh1 rad18 strain growth inhibition, hits give high values
# Procedure, shortened: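 Inhibition values reflect reduced growth of mutant yeast versus vehicle-treated controls following compound exposure; the mutations affect DNA damage repair.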
# [16] = NCI Yeast Anticancer Drug Screen. Data for the rad18 strain (AID 177); conditions: S. cerevisiae rad18 mutant growth inhibition, hits give high values
# Procedure, shortened: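 Steps: expose repair-mutant yeast to compound; measure growth; express as inhibition relative to vehicle control.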
# [17] = at 5.0 µM (retest, dose inferred, filed as 0.5)
# [18] = at 50.0 µM (retest, dose inferred, filed as 5.0)
smiles,measurement,setting,value
CCCNC(=O)OCc1c(COC(=O)NCCC)c(-c2ccc(Cl)c(Cl)c2)n2c1CCC2,growth inhibition,[1]; at 1.2 µM,-3%
same,growth inhibition,[1]; at 3.7 µM,-7%
same,growth inhibition,[1]; at 11.0 µM,-5%
same,growth inhibition,[1]; at 33.0 µM,29%
same,growth inhibition,[1]; at 100.0 µM,58%
same,growth inhibition,[2]; at 1.2 µM,-25%
same,growth inhibition,[2]; at 3.7 µM,-38%
same,growth inhibition,[2]; at 11.0 µM,-35%
same,growth inhibition,[2]; at 33.0 µM,-34%
same,growth inhibition,[2]; at 100.0 µM,4%
same,growth inhibition,[3]; at 1.2 µM,-4%
same,growth inhibition,[3]; at 3.7 µM,0%
same,growth inhibition,[3]; at 11.0 µM,-6%
same,growth inhibition,[3]; at 33.0 µM,8%
same,growth inhibition,[3]; at 100.0 µM,5%
same,growth inhibition,[4]; at 1.2 µM,-48%
same,growth inhibition,[4]; at 3.7 µM,-35%
same,growth inhibition,[4]; at 11.0 µM,-30%
same,growth inhibition,[4]; at 33.0 µM,-7%
same,growth inhibition,[4]; at 100.0 µM,50%
same,growth inhibition,[5]; at 1.2 µM,-39%
same,growth inhibition,[5]; at 3.7 µM,-43%
same,growth inhibition,[5]; [17],21%
same,growth inhibition,[5]; at 11.0 µM,-27%
same,growth inhibition,[5]; at 33.0 µM,1%
same,growth inhibition,[5]; [18],42%
same,growth inhibition,[5]; at 50.0 µM,61.9%
same,growth inhibition,[5]; at 100.0 µM,50%
same,growth inhibition,[6]; at 1.2 µM,-47%
same,growth inhibition,[6]; at 3.7 µM,-40%
same,growth inhibition,[6]; [17],11%
same,growth inhibition,[6]; at 11.0 µM,-31%
same,growth inhibition,[6]; at 33.0 µM,-12%
same,growth inhibition,[6]; [18],25%
same,growth inhibition,[6]; at 50.0 µM,41.1%
same,growth inhibition,[6]; at 100.0 µM,28%
same,growth inhibition,[7]; at 1.2 µM,-28%
same,growth inhibition,[7]; at 3.7 µM,-3%
same,growth inhibition,[7]; at 11.0 µM,0%
same,growth inhibition,[7]; at 33.0 µM,54%
same,growth inhibition,[7]; at 100.0 µM,73% (active)
same,growth inhibition,[8]; [17],30%
same,growth inhibition,[8]; [18],67%
same,growth inhibition,[8]; at 50.0 µM,50.7%
same,growth inhibition,[9]; at 1.2 µM,0%
same,growth inhibition,[9]; at 3.7 µM,-16%
same,growth inhibition,[9]; at 11.0 µM,-15%
same,growth inhibition,[9]; at 33.0 µM,4%
same,growth inhibition,[9]; at 100.0 µM,20%
same,growth inhibition,[10]; [17],20%
same,growth inhibition,[10]; [18],73% (active)
same,growth inhibition,[10]; at 50.0 µM,22.8%
same,growth inhibition,[11]; at 1.2 µM,-53%
same,growth inhibition,[11]; at 3.7 µM,-47%
same,growth inhibition,[11]; [17],60%
same,growth inhibition,[11]; at 11.0 µM,-24%
same,growth inhibition,[11]; at 33.0 µM,6%
same,growth inhibition,[11]; [18],90% (active)
same,growth inhibition,[11]; at 50.0 µM,46.2%
same,growth inhibition,[11]; at 100.0 µM,48%
same,growth inhibition,[12]; at 1.2 µM,-36%
same,growth inhibition,[12]; at 3.7 µM,-16%
same,growth inhibition,[12]; at 11.0 µM,-27%
same,growth inhibition,[12]; at 33.0 µM,-21%
same,growth inhibition,[12]; at 100.0 µM,44%
same,growth inhibition,[13]; at 1.2 µM,-9%
same,growth inhibition,[13]; at 3.7 µM,-9%
same,growth inhibition,[13]; at 11.0 µM,-19%
same,growth inhibition,[13]; at 33.0 µM,26%
same,growth inhibition,[13]; at 100.0 µM,57%
same,growth inhibition,[14]; at 1.2 µM,0%
same,growth inhibition,[14]; at 3.7 µM,4%
same,growth inhibition,[14]; at 11.0 µM,11%
same,growth inhibition,[14]; at 33.0 µM,40%
same,growth inhibition,[14]; at 100.0 µM,62%
same,growth inhibition,[15]; [17],22%
same,growth inhibition,[15]; [18],62%
same,growth inhibition,[15]; at 50.0 µM,56.4%
same,growth inhibition,[16]; at 1.2 µM,-35%
same,growth inhibition,[16]; at 3.7 µM,-29%
same,growth inhibition,[16]; at 11.0 µM,2%
same,growth inhibition,[16]; at 33.0 µM,62%
same,growth inhibition,[16]; at 100.0 µM,78% (active)
O=C(Cc1ccccc1)NNc1nc(NNC(=O)c2ccncc2)nc(Nc2ccc(Cl)cc2)n1,growth inhibition,[1]; at 1.2 µM,16%
same,growth inhibition,[1]; at 3.7 µM,6%
same,growth inhibition,[1]; at 11.0 µM,16%
same,growth inhibition,[1]; at 33.0 µM,14%
same,growth inhibition,[1]; at 100.0 µM,17%
same,growth inhibition,[2]; at 1.2 µM,-52%
same,growth inhibition,[2]; at 3.7 µM,-3%
same,growth inhibition,[2]; at 11.0 µM,0%
same,growth inhibition,[2]; at 33.0 µM,-1%
same,growth inhibition,[2]; at 100.0 µM,-1%
same,growth inhibition,[3]; at 1.2 µM,1%
same,growth inhibition,[3]; at 3.7 µM,8%
same,growth inhibition,[3]; at 11.0 µM,6%
same,growth inhibition,[3]; at 33.0 µM,3%
same,growth inhibition,[3]; at 100.0 µM,4%
same,growth inhibition,[4]; at 1.2 µM,1%
same,growth inhibition,[4]; at 3.7 µM,3%
same,growth inhibition,[4]; at 11.0 µM,5%
same,growth inhibition,[4]; at 33.0 µM,3%
same,growth inhibition,[4]; at 100.0 µM,-1%
same,growth inhibition,[5]; at 1.2 µM,-1%
same,growth inhibition,[5]; at 3.7 µM,0%
same,growth inhibition,[5]; [17],3%
same,growth inhibition,[5]; at 11.0 µM,0%
same,growth inhibition,[5]; at 33.0 µM,-1%
same,growth inhibition,[5]; [18],38%
same,growth inhibition,[5]; at 50.0 µM,39.2%
same,growth inhibition,[5]; at 100.0 µM,1%
same,growth inhibition,[6]; at 1.2 µM,-3%
same,growth inhibition,[6]; at 3.7 µM,-5%
same,growth inhibition,[6]; [17],6%
same,growth inhibition,[6]; at 11.0 µM,-1%
same,growth inhibition,[6]; at 33.0 µM,4%
same,growth inhibition,[6]; [18],22%
same,growth inhibition,[6]; at 50.0 µM,48.2%
same,growth inhibition,[6]; at 100.0 µM,-3%
same,growth inhibition,[7]; at 1.2 µM,0%
same,growth inhibition,[7]; at 3.7 µM,4%
same,growth inhibition,[7]; at 11.0 µM,3%
same,growth inhibition,[7]; at 33.0 µM,0%
same,growth inhibition,[7]; at 100.0 µM,2%
same,growth inhibition,[8]; [17],1%
same,growth inhibition,[8]; [18],12%
same,growth inhibition,[8]; at 50.0 µM,55.3%
same,growth inhibition,[9]; at 1.2 µM,-14%
same,growth inhibition,[9]; at 3.7 µM,-9%
same,growth inhibition,[9]; at 11.0 µM,-13%
same,growth inhibition,[9]; at 33.0 µM,-20%
same,growth inhibition,[9]; at 100.0 µM,-24%
same,growth inhibition,[10]; [17],-21%
same,growth inhibition,[10]; [18],45%
same,growth inhibition,[10]; at 50.0 µM,10.1%
same,growth inhibition,[11]; at 1.2 µM,-3%
same,growth inhibition,[11]; at 3.7 µM,-5%
same,growth inhibition,[11]; [17],-7%
same,growth inhibition,[11]; at 11.0 µM,-4%
same,growth inhibition,[11]; at 33.0 µM,-6%
same,growth inhibition,[11]; [18],98% (active)
same,growth inhibition,[11]; at 50.0 µM,31.8%
same,growth inhibition,[11]; at 100.0 µM,-7%
same,growth inhibition,[12]; at 1.2 µM,-4%
same,growth inhibition,[12]; at 3.7 µM,2%
same,growth inhibition,[12]; at 11.0 µM,4%
same,growth inhibition,[12]; at 33.0 µM,-1%
same,growth inhibition,[12]; at 100.0 µM,-2%
same,growth inhibition,[13]; at 1.2 µM,-2%
same,growth inhibition,[13]; at 3.7 µM,-1%
same,growth inhibition,[13]; at 11.0 µM,0%
same,growth inhibition,[13]; at 33.0 µM,-2%
same,growth inhibition,[13]; at 100.0 µM,-3%
same,growth inhibition,[14]; at 1.2 µM,3%
same,growth inhibition,[14]; at 3.7 µM,7%
same,growth inhibition,[14]; at 11.0 µM,7%
same,growth inhibition,[14]; at 33.0 µM,6%
same,growth inhibition,[14]; at 100.0 µM,4%
same,growth inhibition,[15]; [17],13%
same,growth inhibition,[15]; [18],14%
same,growth inhibition,[15]; at 50.0 µM,59.9%
same,growth inhibition,[16]; at 1.2 µM,9%
same,growth inhibition,[16]; at 3.7 µM,10%
same,growth inhibition,[16]; at 11.0 µM,19%
same,growth inhibition,[16]; at 33.0 µM,19%
same,growth inhibition,[16]; at 100.0 µM,15%
